Assay [1] concerns the target MAP/microtubule affinity-regulating kinase 3 (Homo sapiens) (UniProt P27448). The settings on record: at 1 µM.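 Further: reported values are averaged percent inhibition of MARK3.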
In assay [2] the target is T1, MAP/microtubule affinity-regulating kinase 4 (Homo sapiens) (UniProt Q96L34).
T1 sequence (whole entry): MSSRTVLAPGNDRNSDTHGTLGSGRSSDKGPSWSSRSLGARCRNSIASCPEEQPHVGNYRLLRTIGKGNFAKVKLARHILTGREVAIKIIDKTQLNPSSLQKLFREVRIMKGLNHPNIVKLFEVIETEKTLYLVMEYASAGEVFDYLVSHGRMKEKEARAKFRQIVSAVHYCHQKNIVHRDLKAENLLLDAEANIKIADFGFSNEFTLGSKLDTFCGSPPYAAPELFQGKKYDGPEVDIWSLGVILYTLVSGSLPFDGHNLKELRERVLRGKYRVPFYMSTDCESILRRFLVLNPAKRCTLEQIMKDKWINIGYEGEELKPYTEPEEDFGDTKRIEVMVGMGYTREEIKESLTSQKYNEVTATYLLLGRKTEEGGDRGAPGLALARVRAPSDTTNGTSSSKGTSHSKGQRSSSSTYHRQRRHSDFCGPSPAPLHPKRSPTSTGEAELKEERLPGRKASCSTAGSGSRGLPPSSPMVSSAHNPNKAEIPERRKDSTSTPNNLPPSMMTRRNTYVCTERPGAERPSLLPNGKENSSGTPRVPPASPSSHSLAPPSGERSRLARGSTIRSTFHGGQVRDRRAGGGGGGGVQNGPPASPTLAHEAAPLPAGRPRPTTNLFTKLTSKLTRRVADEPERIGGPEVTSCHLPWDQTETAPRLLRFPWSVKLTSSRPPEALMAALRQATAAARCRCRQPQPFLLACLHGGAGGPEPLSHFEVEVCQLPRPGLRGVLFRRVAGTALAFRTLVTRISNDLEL
Conditions: at 0.1 µM.

The target in assay [3] is T1, MAP/microtubule affinity-regulating kinase 4 (Homo sapiens). The settings on record: at 1 µM.
In assay [4] the target is Maternal embryonic leucine zipper kinase (Homo sapiens) (UniProt Q14680). The settings on record: at 0.1 µM.
Sequence of Maternal embryonic leucine zipper kinase (Homo sapiens) (Q14680 whole entry, looked up): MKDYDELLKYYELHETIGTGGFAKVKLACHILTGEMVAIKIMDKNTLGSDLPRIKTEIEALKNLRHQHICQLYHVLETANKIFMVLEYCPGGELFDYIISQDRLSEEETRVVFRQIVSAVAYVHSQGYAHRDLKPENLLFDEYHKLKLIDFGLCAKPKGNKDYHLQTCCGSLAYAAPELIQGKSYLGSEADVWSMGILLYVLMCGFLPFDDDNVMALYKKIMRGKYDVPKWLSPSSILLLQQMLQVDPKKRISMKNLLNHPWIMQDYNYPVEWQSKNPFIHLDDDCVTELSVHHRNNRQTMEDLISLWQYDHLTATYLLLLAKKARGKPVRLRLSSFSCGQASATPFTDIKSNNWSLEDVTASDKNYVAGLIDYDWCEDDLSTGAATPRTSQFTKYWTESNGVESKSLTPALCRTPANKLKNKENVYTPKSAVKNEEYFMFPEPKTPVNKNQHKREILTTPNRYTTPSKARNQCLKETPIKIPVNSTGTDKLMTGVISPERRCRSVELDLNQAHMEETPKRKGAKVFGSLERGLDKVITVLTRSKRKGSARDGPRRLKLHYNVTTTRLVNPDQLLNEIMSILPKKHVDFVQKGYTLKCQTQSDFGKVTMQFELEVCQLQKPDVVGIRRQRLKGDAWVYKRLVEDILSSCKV
Assay [5] has the same target. The settings on record: at 1 µM.
Assay [6] has as its target MAP kinase-interacting serine/threonine-protein kinase 1 (Homo sapiens) (UniProt Q9BUB5). Conditions: at 0.1 µM.
Assay [7] shares this target. The settings on record: at 1 µM.
The target in assay [8] is MAP kinase-interacting serine/threonine-protein kinase 2 (Homo sapiens) (UniProt Q9HBH9). Conditions: at 0.1 µM.
Sequence of MAP kinase-interacting serine/threonine-protein kinase 2 (Homo sapiens) (Q9HBH9 whole entry, looked up): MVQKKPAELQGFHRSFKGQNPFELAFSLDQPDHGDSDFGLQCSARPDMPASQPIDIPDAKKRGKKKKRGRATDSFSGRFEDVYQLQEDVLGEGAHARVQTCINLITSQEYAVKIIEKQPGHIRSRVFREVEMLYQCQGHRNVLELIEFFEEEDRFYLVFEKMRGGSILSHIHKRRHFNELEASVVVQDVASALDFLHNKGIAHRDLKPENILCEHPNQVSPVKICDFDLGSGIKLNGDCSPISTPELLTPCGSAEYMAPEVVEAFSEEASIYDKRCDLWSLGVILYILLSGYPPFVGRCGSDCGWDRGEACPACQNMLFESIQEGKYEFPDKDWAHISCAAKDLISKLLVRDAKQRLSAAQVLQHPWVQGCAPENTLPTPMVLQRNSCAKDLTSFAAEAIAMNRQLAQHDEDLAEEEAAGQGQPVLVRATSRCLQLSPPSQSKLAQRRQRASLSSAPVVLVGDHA
Assay [9] has the same target. The settings on record: at 1 µM.
Assay [10] concerns the target Serine/threonine-protein kinase MARK2 (Homo sapiens) (UniProt Q7KZI7). Conditions: at 0.1 µM.
For assay [11] the target is unchanged. Conditions: at 1 µM.
In assay [12] the target is PAS domain-containing serine/threonine-protein kinase (Homo sapiens) (UniProt Q96RG2). Conditions: at 0.1 µM.
Sequence of PAS domain-containing serine/threonine-protein kinase (Homo sapiens) (Q96RG2 whole entry, the tested form may be a part): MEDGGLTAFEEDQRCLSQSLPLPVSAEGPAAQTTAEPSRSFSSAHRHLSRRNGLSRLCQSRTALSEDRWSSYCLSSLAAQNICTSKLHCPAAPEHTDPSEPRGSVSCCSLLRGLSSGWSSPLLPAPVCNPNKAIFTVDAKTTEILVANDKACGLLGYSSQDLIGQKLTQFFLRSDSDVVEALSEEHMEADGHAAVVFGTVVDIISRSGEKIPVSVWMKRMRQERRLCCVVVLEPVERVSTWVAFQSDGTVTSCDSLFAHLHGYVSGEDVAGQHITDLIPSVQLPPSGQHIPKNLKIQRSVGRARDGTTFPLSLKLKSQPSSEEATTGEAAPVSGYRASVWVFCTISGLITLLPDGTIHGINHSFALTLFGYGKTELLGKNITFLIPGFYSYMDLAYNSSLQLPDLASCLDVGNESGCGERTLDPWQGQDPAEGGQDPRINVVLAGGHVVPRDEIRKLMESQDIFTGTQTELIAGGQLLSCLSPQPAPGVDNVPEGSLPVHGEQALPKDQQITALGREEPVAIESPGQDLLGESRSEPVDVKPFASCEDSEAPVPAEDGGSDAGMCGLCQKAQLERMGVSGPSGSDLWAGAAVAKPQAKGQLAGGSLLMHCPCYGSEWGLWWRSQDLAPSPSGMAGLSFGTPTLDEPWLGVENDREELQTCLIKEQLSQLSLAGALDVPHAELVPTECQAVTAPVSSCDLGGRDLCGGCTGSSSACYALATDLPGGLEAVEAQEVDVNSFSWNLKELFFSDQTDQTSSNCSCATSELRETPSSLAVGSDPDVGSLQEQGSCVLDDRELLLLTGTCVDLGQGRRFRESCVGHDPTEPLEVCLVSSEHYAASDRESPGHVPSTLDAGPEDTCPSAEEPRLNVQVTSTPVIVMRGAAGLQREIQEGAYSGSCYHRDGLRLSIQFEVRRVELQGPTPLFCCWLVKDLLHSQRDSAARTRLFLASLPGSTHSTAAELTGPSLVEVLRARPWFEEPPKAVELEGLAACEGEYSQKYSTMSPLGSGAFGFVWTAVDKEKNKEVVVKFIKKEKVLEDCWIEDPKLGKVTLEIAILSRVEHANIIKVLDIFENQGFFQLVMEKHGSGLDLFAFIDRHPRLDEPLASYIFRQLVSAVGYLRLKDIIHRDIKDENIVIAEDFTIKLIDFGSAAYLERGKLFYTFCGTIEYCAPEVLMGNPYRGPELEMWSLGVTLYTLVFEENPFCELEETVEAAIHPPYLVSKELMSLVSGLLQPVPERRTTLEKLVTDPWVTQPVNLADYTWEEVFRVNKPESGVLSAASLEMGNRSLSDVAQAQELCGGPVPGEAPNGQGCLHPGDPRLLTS
Assay [13] has the same target. The settings on record: at 1 µM.
Assay [14] concerns the target Phosphorylase b kinase gamma catalytic chain, skeletal muscle/heart isoform (Homo sapiens) (UniProt Q16816). Conditions: at 0.1 µM.
Assay [15] shares this target. Conditions: at 1 µM.
The target of assay [16] is T2, Phosphorylase b kinase gamma catalytic chain, liver/testis isoform (Homo sapiens) (UniProt P15735).
T2 sequence (whole entry): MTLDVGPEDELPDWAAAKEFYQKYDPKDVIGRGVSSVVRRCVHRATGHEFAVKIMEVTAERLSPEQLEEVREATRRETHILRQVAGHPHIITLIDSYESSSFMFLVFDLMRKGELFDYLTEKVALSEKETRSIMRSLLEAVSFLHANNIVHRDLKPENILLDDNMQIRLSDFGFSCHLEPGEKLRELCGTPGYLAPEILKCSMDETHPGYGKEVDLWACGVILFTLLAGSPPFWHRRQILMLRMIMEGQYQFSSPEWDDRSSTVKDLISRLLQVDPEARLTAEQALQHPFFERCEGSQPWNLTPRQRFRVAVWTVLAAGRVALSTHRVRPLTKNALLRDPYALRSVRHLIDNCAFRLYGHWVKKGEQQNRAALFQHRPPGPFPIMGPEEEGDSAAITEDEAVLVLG
Conditions: at 0.1 µM.

The target of assay [17] is T2, Phosphorylase b kinase gamma catalytic chain, liver/testis isoform (Homo sapiens). Conditions: at 1 µM.
Assay [18] has as its target Serine/threonine-protein kinase pim-1 (Homo sapiens) (UniProt P11309). Conditions: at 0.1 µM.
Assay [19] has the same target. Conditions: at 1 µM.
Assay [20] deals with Serine/threonine-protein kinase pim-2 (Homo sapiens) (UniProt Q9P1W9). Conditions: at 0.1 µM.
Sequence of Serine/threonine-protein kinase pim-2 (Homo sapiens) (Q9P1W9 whole entry, looked up): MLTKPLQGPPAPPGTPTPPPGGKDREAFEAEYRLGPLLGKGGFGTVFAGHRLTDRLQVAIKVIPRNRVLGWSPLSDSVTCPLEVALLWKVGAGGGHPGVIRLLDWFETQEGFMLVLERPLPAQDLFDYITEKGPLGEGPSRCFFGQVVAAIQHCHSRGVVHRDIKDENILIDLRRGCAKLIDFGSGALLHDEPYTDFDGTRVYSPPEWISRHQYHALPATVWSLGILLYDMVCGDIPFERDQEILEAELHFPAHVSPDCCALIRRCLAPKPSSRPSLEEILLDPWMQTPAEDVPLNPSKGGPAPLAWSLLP

Sequence of Serine/threonine-protein kinase MARK2 (Homo sapiens) (Q7KZI7 whole entry): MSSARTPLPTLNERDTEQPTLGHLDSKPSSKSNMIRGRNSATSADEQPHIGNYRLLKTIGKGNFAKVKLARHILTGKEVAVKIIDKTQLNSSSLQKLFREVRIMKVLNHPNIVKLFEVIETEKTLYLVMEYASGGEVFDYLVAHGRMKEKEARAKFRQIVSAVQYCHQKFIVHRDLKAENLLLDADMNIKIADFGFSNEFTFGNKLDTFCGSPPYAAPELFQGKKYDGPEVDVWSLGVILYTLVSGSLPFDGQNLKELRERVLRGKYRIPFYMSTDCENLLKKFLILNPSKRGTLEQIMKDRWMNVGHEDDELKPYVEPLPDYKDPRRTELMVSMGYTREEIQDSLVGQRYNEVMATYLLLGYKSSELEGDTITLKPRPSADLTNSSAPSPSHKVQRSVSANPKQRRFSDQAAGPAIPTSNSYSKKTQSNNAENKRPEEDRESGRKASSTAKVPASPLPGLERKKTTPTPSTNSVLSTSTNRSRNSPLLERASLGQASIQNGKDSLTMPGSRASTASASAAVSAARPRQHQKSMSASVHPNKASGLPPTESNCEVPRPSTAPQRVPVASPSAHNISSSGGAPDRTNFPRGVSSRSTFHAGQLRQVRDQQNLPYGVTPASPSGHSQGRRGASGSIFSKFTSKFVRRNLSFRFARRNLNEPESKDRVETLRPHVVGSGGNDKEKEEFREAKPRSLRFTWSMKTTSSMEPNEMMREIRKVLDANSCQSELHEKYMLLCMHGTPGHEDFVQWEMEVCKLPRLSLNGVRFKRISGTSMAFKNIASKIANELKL
Sequence of Serine/threonine-protein kinase pim-1 (Homo sapiens) (P11309 whole entry, looked up): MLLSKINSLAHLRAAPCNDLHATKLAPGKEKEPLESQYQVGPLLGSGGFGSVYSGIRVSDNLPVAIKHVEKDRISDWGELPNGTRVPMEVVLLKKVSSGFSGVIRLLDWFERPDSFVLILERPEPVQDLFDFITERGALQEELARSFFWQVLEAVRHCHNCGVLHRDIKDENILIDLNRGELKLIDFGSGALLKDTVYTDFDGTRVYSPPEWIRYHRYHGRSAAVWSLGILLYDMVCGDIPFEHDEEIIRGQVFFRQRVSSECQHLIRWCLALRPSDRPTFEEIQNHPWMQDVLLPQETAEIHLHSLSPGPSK
Sequence of Phosphorylase b kinase gamma catalytic chain, skeletal muscle/heart isoform (Homo sapiens) (Q16816 whole entry, looked up, canonical isoform): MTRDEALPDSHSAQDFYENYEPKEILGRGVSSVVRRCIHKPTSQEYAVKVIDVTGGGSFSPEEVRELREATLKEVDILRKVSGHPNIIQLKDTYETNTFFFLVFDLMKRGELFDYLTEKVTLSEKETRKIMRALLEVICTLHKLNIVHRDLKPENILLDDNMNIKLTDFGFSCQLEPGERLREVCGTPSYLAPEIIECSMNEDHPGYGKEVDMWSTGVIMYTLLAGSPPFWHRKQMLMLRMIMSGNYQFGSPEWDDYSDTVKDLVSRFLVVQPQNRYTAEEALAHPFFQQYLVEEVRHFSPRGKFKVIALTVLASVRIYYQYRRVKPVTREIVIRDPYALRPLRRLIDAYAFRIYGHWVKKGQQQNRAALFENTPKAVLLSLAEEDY
Sequence of MAP/microtubule affinity-regulating kinase 3 (Homo sapiens) (P27448 whole entry, looked up): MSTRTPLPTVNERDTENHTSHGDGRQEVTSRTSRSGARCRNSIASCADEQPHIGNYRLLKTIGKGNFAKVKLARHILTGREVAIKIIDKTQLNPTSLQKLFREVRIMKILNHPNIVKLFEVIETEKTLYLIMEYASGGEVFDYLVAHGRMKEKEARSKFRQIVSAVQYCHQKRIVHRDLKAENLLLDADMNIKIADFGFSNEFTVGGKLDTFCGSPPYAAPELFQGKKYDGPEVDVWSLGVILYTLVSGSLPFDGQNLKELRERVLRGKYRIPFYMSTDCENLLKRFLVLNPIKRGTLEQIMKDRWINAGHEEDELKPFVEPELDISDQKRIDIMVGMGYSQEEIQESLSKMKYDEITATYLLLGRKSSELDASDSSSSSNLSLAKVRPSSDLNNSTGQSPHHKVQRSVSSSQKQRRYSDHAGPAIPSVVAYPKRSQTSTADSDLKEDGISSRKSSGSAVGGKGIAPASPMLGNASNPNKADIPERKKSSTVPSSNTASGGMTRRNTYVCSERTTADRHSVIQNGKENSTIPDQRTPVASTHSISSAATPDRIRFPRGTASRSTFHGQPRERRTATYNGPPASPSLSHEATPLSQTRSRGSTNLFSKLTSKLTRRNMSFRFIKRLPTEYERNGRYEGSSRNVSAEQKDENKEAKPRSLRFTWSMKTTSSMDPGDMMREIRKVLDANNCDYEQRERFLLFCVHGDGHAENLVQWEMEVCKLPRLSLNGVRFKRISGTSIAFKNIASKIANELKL

As usually defined, the inhibition is the drop in the measured response relative to a control, in per cent. On to `O=C(Nc1ccc(Oc2ccc3[nH]c(NC(=O)c4ccco4)nc3c2)cc1)Nc1cc(C(F)(F)F)ccc1F`, for which the inhibition in [1] is -0.23%; in assay [2], 0.1%; in assay [3], 2.11%; in assay [4], 0.54%; in assay [5] it was 8.57%; in [6], 3.42%. Moreover, the inhibition in [7] is 28.4%; in assay [8], 2.04%; in [9], 37.3%; in assay [10], -0.8%; in assay [11] it was 0.83%; in [12], 0.28%. Besides, the inhibition in [13] is 0.06%; in assay [14] it was 0.41%; in assay [15], 8.29%; in assay [16] it was 0.46%; in assay [17], -0.56%; in assay [18] it was 0.14%. The results for the inhibition in assay [19] and in assay [20] were 1.19% and -3.36%, respectively.

For the compound `NS(=O)(=O)c1ccc(N/N=C2\C(=O)Nc3ccc(Cl)cc32)cc1`, the inhibition in assay [1] is 13.2%; in assay [2], 2.09%; in [3] it was 11.2%; in assay [4] it was 3.75%; in assay [5] it was 8.5%; in assay [6] it was 2.08%. The inhibition in assay [7] turned out to be 10.1%; in assay [8], 1.59%; in assay [9] it was 5.65%; in [10], 0.41%; in [11], 6.16%; in assay [12], 0.76%. Besides, the inhibition amounted to 1.52% in assay [13]; 0.25% in assay [14]; 14.3% in [15]; 5.9% in assay [16]; 8.4% in assay [17]; 1.22% in assay [18]. The inhibition in assay [19] is 2.42%; in assay [20] it was -0.27%.

As to `FC(F)(F)c1ccc(-c2nn3ncccc3c2-c2ccnc(Nc3ccc4c(c3)OCCO4)n2)cc1`, the inhibition was 11.2% in [1]; 4.98% in [2]; 6.4% in [3]; -0.41% in [4]; -0.13% in assay [5]; 6.66% in assay [6]. Besides, the inhibition in assay [7] came to 10.9%; in [8], 6.24%; in assay [9] it was 9.7%; in [10], 6.43%; in assay [11] it was 4.45%; in assay [12], 6.37%. Also, the inhibition in assay [13] came to 10.9%; in assay [14], 7.07%; in assay [15] it was 8.64%; in assay [16], 0.59%; in assay [17], 6.97%; in assay [18], 0.47%. Moreover, the inhibition in assay [19] worked out at 1.86%; in assay [20], 6.45%.

On to `c1ccc(Cc2nc3ccc(Nc4ncnc5ccccc45)cc3[nH]2)cc1`, for which the inhibition in assay [1] is 3.72%; in assay [2] it was 0.9%; in assay [3] it was 2.17%; in assay [4], 0.16%; in assay [5], 7.57%; in [6] it was 2.13%. Besides, the inhibition turned out to be 5.06% in assay [7]; 1.25% in assay [8]; 5.19% in assay [9]; 0.28% in assay [10]; 2.19% in assay [11]; 0.03% in assay [12]. Besides, the inhibition in [13] amounted to 0.27%; in assay [14], 2.35%; in [15], 4.75%; in assay [16], 3.39%; in assay [17], 4.89%; in assay [18], 0.17%. The inhibition in assay [19] is 0.7%; in [20], -0.72%.

Regarding `Nc1nccc(-c2c(-c3ccc(F)cc3)nn3cc(C(F)(F)F)ccc23)n1`, the inhibition in assay [1] is -0.99%; in assay [2], -0.15%; in assay [3], -0.03%; in assay [4], 0.66%; in [5], -0.87%; in assay [6], 1.92%. For the same compound, the inhibition is 3.98% in assay [7]; 0.49% in assay [8]; 2.23% in [9]; -2.12% in assay [10]; -0.77% in [11]; 0.89% in assay [12]. Moreover, the inhibition was found to be 0.42% in assay [13]; 3.63% in assay [14]; 3.94% in assay [15]; 0.86% in assay [16]; 0.54% in assay [17]; 0.21% in assay [18]. In addition, the figures for the inhibition in [19] and in [20] were -0.89% and -0.09%, respectively.

`COc1cc2ncnc(Nc3ccc4c(cnn4Cc4ccccc4)c3)c2cc1OC`: the inhibition in assay [1] stood at 2.6%; in assay [2], 1.05%; in [3], 3.55%; in assay [4], 3.54%; in [5], 8.01%; in [6], 2.44%. Further, the inhibition is 18% in [7]; 0.99% in assay [8]; 17.1% in assay [9]; -0.07% in assay [10]; 3.96% in assay [11]; 0.55% in assay [12]. Besides, the inhibition in [13] was -0.09%; in assay [14], 3.79%; in [15] it was 8.41%; in assay [16], 2.67%; in [17] it was 2.41%; in assay [18] it was 0.14%. Also, the inhibition was 1.19% in [19] and 0.05% in assay [20].

As for `CCS(=O)(=O)c1ccc(OC)c(Nc2ncc(-c3cccc(OC)c3)o2)c1`, the inhibition in [1] worked out at 2.05%; in assay [2] it was 0.15%; in assay [3], 1.64%; in [4], 2.89%; in assay [5], 11.4%; in assay [6], 4.25%. Further, the inhibition in [7] was 17%; in [8] it was 1.44%; in assay [9] it was 10.6%; in assay [10], -0.52%; in [11] it was 1.4%; in [12], 0.21%. The inhibition in assay [13] was -1.97%; in assay [14] it was 1.03%; in assay [15], 18.3%; in [16], 2.69%; in assay [17], -0.05%; in assay [18], 1.53%. The inhibition in assay [19] is 2.93%; in assay [20] it was 0.07%.

The values are drawn from ChEMBL document CHEMBL1961873, “Compounds: GSK PKIS; Assays: Nanosyn kinase panel” (2012).
